The record followed here is PubChem BioAssay (Tox21).

Experiment [1] is described as follows: Nuclear factor erythroid 2-related factor 2/antioxidant responsive element (Nrf2/ARE) small molecule agonists: qHTS cell viability counter screen in human keratinocytes (AID 1919968; active means well fitted curve in the direction sought with a large enough effect in the repeat runs; an effect the other way counts as inactive or inconclusive; further: nearly all actives have a fitted effect of over 55% in size). The essentials: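 Measured as CellTiter-Fluor fluorescence, this readout tracks cytotoxicity in the same wells as the ARE-luciferase screen. HaCaT reporter cells (1,500/well) received compounds after a 5 h pre-incubation and were exposed for 23 h.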

A short description of experiment [2]: Nuclear factor erythroid 2-related factor 2/antioxidant responsive element (Nrf2/ARE) small molecule agonists: luciferase reporter gene qHTS assay in human keratinocytes (AID 1919969). Further: nearly all actives have a fitted effect of over 35% in size. Further: potency means the concentration at half of the fitted maximal effect.
Experiment [3] deals with Gonadotropin-releasing hormone receptor (Homo sapiens) (UniProt P30968). The experiment in a line: Human gonadotropin-releasing hormone receptor (GnRHR) small molecule agonists, calcium flux assay in GnRHR-HEK293 cells (AID 1920063). Further: nearly all actives have a fitted effect of over 35% in size. The essentials: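 Fluorescence kinetics (480 nm excitation, 540 nm emission; 3 min, 1 s steps) report calcium mobilisation in human GnRHR-HEK293 cells in agonist mode. Dye incubation: 1 h, 37 C.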

Experiment [4] deals with KiSS-1 receptor (Homo sapiens) (UniProt Q969F8). The experiment in a line: Human kisspeptin (KISS1R) small molecule agonists, calcium flux assay in KISS1R-HEK293 cells (AID 1920064; active means well fitted curve in the direction sought with a large enough effect in the repeat runs; an effect the other way counts as inactive or inconclusive). In short, it runs like this:
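Measures KISS1R agonism through calcium-sensitive dye fluorescence in stably transfected HEK293 cells, read for 3 min after pin-tool compound delivery; 15-point titrations in triplicate.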
Background: Calcium flux is commonly read through the fluorescence of an indicator in the cells.

The nature of experiment [5]: G protein-coupled receptor (GPCR) small molecule agonists, calcium flux assay: HEK293 wild type cell line counter screen (AID 1920065). The essentials:
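Readout: fluorescence at 480 nm excitation/540 nm emission, sampled at 1 s intervals for 3 min. Cells had been cultured 18 h, then dye-loaded 1 h at 37 C before compound or ATP addition.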

Experiment [6] can be described thus: p53 small molecule agonists, cell-based qHTS assay with human liver microsomes (AID 1963577).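 Further: p53 response element beta-lactamase reporter cells with liver microsomes plus NADPH.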 In short, it runs like this:
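With metabolic activation: human liver microsomes (0.5 mg/mL final) plus NADPH (0.5 mg/mL final) added alongside compounds to p53RE-bla cells; 16 h 37 C exposure; beta-lactamase read by LiveBLAzer fluorescence.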
On the technique in general: Quantitative high-throughput screening tests each substance at several concentrations.

The nature of experiment [7]: p53 small molecule agonists, cell-based qHTS assay with rat liver microsomes (AID 1963578). The essentials:
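Metabolic activation by rat liver microsomes and NADPH, each 0.5 mg/mL final, added right after compounds to p53RE-bla reporter cells (4,000/well, plated 5 h earlier). 16 h at 37 C, then LiveBLAzer substrate for 2 h at room temperature in the dark; fluorescence read-out.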

The nature of experiment [8]: p53 small molecule agonists, cell-based qHTS assay with human liver microsomes: qHTS cell viability counter screen (AID 1963579). Further: nearly all actives have a fitted effect of over 45% in size. The essentials:
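Metabolic activation used human liver microsomes and NADPH, both 0.5 mg/mL final, over 16 hours at 37 C on p53RE-bla cells (4,000/well). Cytotoxicity measured by CellTiter-Glo luminescence, 30 min at room temperature.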

Experiment [9] is described as follows: p53 small molecule agonists, cell-based qHTS assay with rat liver microsomes: qHTS cell viability counter screen (AID 1963580). Further: nearly all actives have a fitted effect of over 45% in size. The essentials:
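p53RE-bla HCT-116 cells were exposed 16 h at 37 C to compounds with rat liver microsomes (0.5 mg/mL) and NADPH (0.5 mg/mL). Viability was measured in the same wells as ATP content by CellTiter-Glo luminescence.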

Experiment [10] can be described thus: p53 small molecule agonists, cell-based qHTS assay: qHTS cell viability counter screen (AID 1963581). Further: nearly all actives have a fitted effect of over 45% in size. In short, it runs like this: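 In the same plates used for the p53 bla reporter, HCT-116 cells given compounds for 16 h at 37 C received CellTiter-Glo; luminescence was recorded 30 min later at room temperature.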
The nature of experiment [11]: p53 small molecule agonists, cell-based qHTS assay (AID 1963582; active means well fitted activation curve with a large enough effect in the signal ratio in the repeat runs, not every such curve was filed as active; the % refers to the signal ratio). The essentials:
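Compounds are pin-transferred in DMSO onto p53RE-bla cells and incubated 16 h at 37 C. The B/G FRET beta-lactamase substrate is then applied for 2 h at RT and fluorescence recorded.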

Experiment [12] deals with 5-hydroxytryptamine receptor 2A (Homo sapiens) (UniProt P28223). The experiment in a line: 5-hydroxytryptamine receptor 2A (HTR2A) small molecule antagonists, cell-based qHTS assay (AID 1963586). Further: nearly all actives have a fitted effect of over 45% in size. In short, it runs like this: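 Antagonist-mode intracellular calcium assay: DOI (4 nM) added after 5 min compound pre-incubation at room temperature to dye-loaded HTR2A-CHO cells. Fluorescence followed for 3 min, sampled every second.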

Experiment [13] has the same target. As to the kind of experiment: 5-hydroxytryptamine receptor 2A (HTR2A) small molecule agonists, cell-based qHTS assay (AID 1963587). Further: nearly all actives have a fitted effect of over 30% in size. In short, it runs like this:
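CHO cells stably expressing human HTR2A, plated 18 h, loaded with calcium dye 1 h at 37 C. Agonist mode: compounds added and intracellular calcium fluorescence recorded kinetically for 2 min at 1 sec intervals.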

The target of experiment [14] is Muscarinic acetylcholine receptor M1 (Homo sapiens) (UniProt P11229). As to the kind of experiment: Cholinergic receptor muscarinic 1 (CHRM1) small molecule antagonists, cell-based qHTS assay (AID 1963588). Further: nearly all actives have a fitted effect of over 40% in size. The essentials:
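CHRM1-CHO calcium-flux assay, antagonist mode. Cells were seeded 18 h, dye-loaded 1 h at 37 C and given compound for 5 min at RT, then acetylcholine was added at 50nM. FDSS fluorescence was read 3 min; 15 concentrations, three runs.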

For experiment [15] the target is unchanged. The experiment in a line: Cholinergic receptor muscarinic 1 (CHRM1) small molecule agonists, cell-based qHTS assay (AID 1963589). Further: nearly all actives have a fitted effect of over 35% in size. In short, it runs like this: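 Each compound was tested at 15 concentrations across three independent runs on dye-loaded CHO cells stably expressing human CHRM1, reading intracellular calcium fluorescence kinetically at 1 sec intervals.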

Experiment [16] is described as follows: cAMP Responsive Elements (CRE) small molecule agonists, cell-based qHTS assay (AID 1963590). In short, it runs like this:
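Cell line: CRE-bla HEK 293T; medium DMEM/10% dialyzed FBS/0.1 mM NEAA/1 mM pyruvate/25 mM HEPES; 3 h compound exposure; beta-lactamase FRET readout after 2 h substrate loading at RT.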

The nature of experiment [17]: cAMP Responsive Elements (CRE) small molecule antagonists, cell-based qHTS assay (AID 1963591; active means well fitted inhibition curve with a large enough effect in the signal ratio in the repeat runs, not every such curve was filed as active; the % refers to the signal ratio). The essentials: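 Inhibition of NKH477-driven (0.25 uM final) CRE-beta-lactamase signal in HEK293T cells, 3 h compound exposure at 37 °C, detected by FRET substrate fluorescence.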
For experiment [18], the target named is Beta-2 adrenergic receptor (Homo sapiens) (UniProt P07550). As to the kind of experiment: Adrenergic beta2 receptor (ADRB2) small molecule antagonists, cell-based qHTS assay (AID 1963592). Further: series mostly up to about 92 µM; nearly all actives have a fitted effect of over 50% in size. The essentials: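 Cells (CHO, stable ADRB2 overexpression) incubated 18-20hr at 37C; compounds added from DMSO; agonist mix (1nM isoproterenol, 100uM IBMX, 25uM Ro-20-1724) added; 0.5hr RT; d2-cAMP and anti-cAMP-cryptate added; 1hr RT; 665/615 nm read.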

The target in experiment [19] is D(2) dopamine receptor (Homo sapiens) (UniProt P14416). As to the kind of experiment: Dopamine D2 receptor (DRD2) small molecule agonists, cell-based qHTS assay (AID 1963594). Further: nearly all actives have a fitted effect of over 35% in size. The essentials:
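HEK293 cells stably expressing human DRD2, pre-treated with PDE inhibitor Ro20-1724 (0.1 mM final) and compound 10 min at room temperature, then stimulated with NKH477 (200nM […]) for 30 min. cAMP read by HTRF (665/620 nm).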

Experiment [20] shares this target. The experiment in a line: Dopamine D2 receptor (DRD2) small molecule antagonists, cell-based qHTS assay (AID 1963595; active means well fitted inhibition curve with a large enough effect in the signal ratio in the repeat runs, with a control signal flat; the % refers to the signal ratio). In short, it runs like this: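 Cells were plated and grown for 24 h at 37 °C. Ro20-1724 (0.1 mM final) went in first, then compound for 10 min. NKH477 (200 nM) with quinpirole (12 nM) followed for 30 min at RT, then HTRF detection reagents for 1 h.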

Structures are written as SMILES. Results filed as inconclusive are left out. The source made the active and inactive calls. Unless noted, the call rests on the fitted dose curve.

Sequence of KiSS-1 receptor (Homo sapiens) (Q969F8 whole entry, looked up): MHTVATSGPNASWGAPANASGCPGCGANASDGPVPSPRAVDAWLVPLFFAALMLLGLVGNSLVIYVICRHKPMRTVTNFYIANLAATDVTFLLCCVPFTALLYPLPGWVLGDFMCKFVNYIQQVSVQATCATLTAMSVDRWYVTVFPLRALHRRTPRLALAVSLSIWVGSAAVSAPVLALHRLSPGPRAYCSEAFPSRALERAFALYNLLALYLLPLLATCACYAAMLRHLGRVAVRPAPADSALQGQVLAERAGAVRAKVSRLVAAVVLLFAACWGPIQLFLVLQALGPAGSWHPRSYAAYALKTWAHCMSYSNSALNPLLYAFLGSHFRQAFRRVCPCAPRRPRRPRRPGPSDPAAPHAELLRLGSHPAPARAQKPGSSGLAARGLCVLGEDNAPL
Sequence of Muscarinic acetylcholine receptor M1 (Homo sapiens) (P11229 whole entry, looked up): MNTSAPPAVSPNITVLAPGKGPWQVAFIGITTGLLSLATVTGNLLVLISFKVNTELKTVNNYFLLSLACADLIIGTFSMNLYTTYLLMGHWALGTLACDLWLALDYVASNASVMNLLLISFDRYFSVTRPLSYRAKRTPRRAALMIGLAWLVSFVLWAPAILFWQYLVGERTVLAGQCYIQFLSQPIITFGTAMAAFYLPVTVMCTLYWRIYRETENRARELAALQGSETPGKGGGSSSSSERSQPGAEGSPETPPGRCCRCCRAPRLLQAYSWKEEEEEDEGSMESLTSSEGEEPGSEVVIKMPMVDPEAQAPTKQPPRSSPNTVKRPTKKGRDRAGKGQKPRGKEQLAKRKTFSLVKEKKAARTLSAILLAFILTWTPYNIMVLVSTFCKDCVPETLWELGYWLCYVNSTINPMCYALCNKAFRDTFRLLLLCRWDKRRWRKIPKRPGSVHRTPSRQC
Sequence of D(2) dopamine receptor (Homo sapiens) (P14416 whole entry, looked up): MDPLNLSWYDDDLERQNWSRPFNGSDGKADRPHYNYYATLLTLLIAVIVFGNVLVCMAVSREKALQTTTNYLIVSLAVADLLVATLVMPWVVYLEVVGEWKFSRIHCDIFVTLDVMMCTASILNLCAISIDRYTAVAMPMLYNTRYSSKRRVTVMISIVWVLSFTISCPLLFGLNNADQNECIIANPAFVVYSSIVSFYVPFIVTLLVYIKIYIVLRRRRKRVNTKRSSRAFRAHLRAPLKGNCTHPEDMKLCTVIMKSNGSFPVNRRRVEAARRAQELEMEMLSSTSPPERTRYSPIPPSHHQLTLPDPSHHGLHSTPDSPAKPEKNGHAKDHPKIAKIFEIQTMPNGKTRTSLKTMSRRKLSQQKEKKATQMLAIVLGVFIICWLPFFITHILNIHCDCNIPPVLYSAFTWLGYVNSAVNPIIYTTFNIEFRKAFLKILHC
Sequence of Beta-2 adrenergic receptor (Homo sapiens) (P07550 whole entry, looked up): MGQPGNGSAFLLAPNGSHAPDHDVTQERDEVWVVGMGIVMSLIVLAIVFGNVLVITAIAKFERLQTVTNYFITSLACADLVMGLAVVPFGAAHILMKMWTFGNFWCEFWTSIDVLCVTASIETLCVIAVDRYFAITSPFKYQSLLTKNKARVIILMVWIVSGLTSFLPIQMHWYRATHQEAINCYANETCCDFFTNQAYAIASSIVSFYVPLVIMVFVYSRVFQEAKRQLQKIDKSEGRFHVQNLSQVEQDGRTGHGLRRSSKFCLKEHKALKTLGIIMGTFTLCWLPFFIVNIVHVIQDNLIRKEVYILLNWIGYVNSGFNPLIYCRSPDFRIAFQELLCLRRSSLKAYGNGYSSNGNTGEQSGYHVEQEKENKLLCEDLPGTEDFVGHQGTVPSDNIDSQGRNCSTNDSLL
Sequence of 5-hydroxytryptamine receptor 2A (Homo sapiens) (P28223 whole entry, looked up): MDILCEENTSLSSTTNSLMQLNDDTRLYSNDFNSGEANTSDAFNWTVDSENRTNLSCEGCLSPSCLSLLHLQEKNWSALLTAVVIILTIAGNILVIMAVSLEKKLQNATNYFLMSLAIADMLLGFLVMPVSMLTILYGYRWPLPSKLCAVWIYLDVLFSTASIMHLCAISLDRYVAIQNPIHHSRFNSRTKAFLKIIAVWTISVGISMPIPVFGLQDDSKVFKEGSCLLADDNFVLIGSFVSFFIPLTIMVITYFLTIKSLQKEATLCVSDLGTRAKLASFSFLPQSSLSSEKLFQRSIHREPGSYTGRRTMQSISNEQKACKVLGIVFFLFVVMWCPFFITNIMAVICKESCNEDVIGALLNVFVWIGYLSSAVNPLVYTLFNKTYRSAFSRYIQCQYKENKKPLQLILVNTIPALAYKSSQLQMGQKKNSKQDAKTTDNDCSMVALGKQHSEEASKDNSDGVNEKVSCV
Sequence of Gonadotropin-releasing hormone receptor (Homo sapiens) (P30968 whole entry, looked up): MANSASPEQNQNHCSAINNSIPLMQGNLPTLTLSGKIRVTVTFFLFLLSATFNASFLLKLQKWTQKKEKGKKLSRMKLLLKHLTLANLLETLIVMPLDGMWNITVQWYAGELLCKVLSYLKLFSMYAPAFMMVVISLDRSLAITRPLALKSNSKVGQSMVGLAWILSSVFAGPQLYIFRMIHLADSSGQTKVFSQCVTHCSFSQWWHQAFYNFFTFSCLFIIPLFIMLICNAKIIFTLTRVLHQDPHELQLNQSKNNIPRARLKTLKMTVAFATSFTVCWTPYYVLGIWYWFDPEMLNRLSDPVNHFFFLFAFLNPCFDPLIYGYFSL

Turning to `Nc1cccnc1`, the Potency result in experiment [1], in experiment [2], in experiment [3], in experiment [4], in experiment [5] and in experiment [6] was “inactive” in each case. In addition, the Potency result in experiment [7], in experiment [8], in [9], in experiment [10], in experiment [11] and in experiment [12] was “inactive” each time. In addition, the Potency entry in experiment [13], in experiment [14], in experiment [15], in experiment [16], in experiment [17] and in experiment [18] was “inactive” throughout. Moreover, the Potency result in experiment [19] and in experiment [20] was “inactive” throughout.
Turning to `C(CCOCC1CO1)COCC1CO1` (stereo unspecified), the Potency entry in [1], in experiment [3], in [4], in [5], in experiment [6] and in experiment [7] was “inactive” each time. Further, the Potency entry in [8], in experiment [9], in [10], in experiment [11], in [12] and in [13] was “inactive” throughout. Moreover, the Potency entry in experiment [14], in experiment [15], in experiment [16], in [17], in experiment [18] and in [19] was “inactive” throughout. The Potency entry in [20] is “inactive”. Further, the Potency in experiment [2] was 30.2 µM (active).
For `CC(C)(C)C(=O)Cl`, the Potency result in [1], in [2], in experiment [3], in [4], in [5] and in experiment [6] was “inactive” each time. The Potency entry in experiment [7], in experiment [8], in [9], in [10], in experiment [11] and in [12] was “inactive” each time. The Potency result in [13], in [14], in [15], in experiment [16], in experiment [17] and in [18] was “inactive” in each case. The Potency entry in experiment [19] and in experiment [20] was “inactive” in each case.
With `Cc1cccc(N)c1`, the Potency result in [1], in experiment [2], in experiment [3], in experiment [4], in [5] and in experiment [6] was “inactive” in each case. Further, the Potency entry in [7], in [8], in experiment [9], in experiment [10], in experiment [11] and in [12] was “inactive” in each case. Also, the Potency result in [13], in experiment [14], in experiment [15], in [16], in experiment [17] and in [18] was “inactive” in each case. The Potency entry in [19] and in experiment [20] was “inactive” throughout.
In the case of `Cc1ccccc1[N+](=O)[O-]`, the Potency entry in [1], in experiment [2], in experiment [3], in experiment [4], in [5] and in experiment [6] was “inactive” each time. Also, the Potency result in experiment [7], in experiment [8], in experiment [9], in experiment [10], in experiment [11] and in experiment [12] was “inactive” each time. Moreover, the Potency entry in experiment [13], in experiment [14], in [15], in experiment [16], in [17] and in [19] was “inactive” throughout. Further, the Potency result in experiment [20] is “inactive”.
Turning to `CC1(C)[C@H](C(=O)O[C@H](C#N)c2cccc(Oc3ccccc3)c2)[C@@H]1/C=C(\Cl)C(F)(F)F`, the Potency entry in [1], in experiment [2], in [3], in experiment [4], in experiment [5] and in experiment [6] was “inactive” throughout. The Potency entry in experiment [7], in experiment [8], in [9], in [10], in experiment [11] and in [12] was “inactive” throughout. In addition, the Potency result in experiment [13], in experiment [14], in experiment [15], in experiment [17], in experiment [18] and in experiment [19] was “inactive” throughout. In addition, the Potency entry in experiment [20] is “inactive”.
`O=S(=O)(Cl)Cl`: the Potency entry in experiment [1], in [2], in experiment [3], in [4], in [5] and in [6] was “inactive” throughout. In addition, the Potency result in [7], in experiment [8], in experiment [9], in experiment [10], in experiment [11] and in [12] was “inactive” throughout. Also, the Potency entry in [13], in experiment [14], in experiment [15], in experiment [17] and in experiment [18] was “inactive” each time.
`COc1nc(NC(C)C)nc(NC(C)C)n1`: the Potency result in experiment [1], in experiment [2], in [3], in experiment [4], in experiment [5] and in experiment [6] was “inactive” each time. Besides, the Potency result in [7], in experiment [8], in experiment [9], in experiment [10], in [11] and in [12] was “inactive” in each case. Also, the Potency result in experiment [13], in experiment [14], in [15], in experiment [16], in experiment [18] and in experiment [19] was “inactive” in each case. Moreover, the Potency entry in [20] was “inactive”.
As to `CCN(CCO)CCO`, the Potency entry in [1], in experiment [2], in [3], in [4], in experiment [5] and in experiment [6] was “inactive” in each case. The Potency entry in experiment [7], in [8], in experiment [9], in [10], in experiment [11] and in experiment [12] was “inactive” each time. Besides, the Potency entry in experiment [13], in experiment [14], in experiment [15], in experiment [17] and in experiment [18] was “inactive” in each case.
